Laboratory results published in PubChem BioAssay (NCI).
This is part of a sample that, as a whole, favours compounds with a hit. Of some 79,000 tested, about 15% had one in any assay. A number with no mark means an inactive call. Calls of active or inactive are those of the source. No stated cut-off is given here; in the data, active means growth inhibition above about 70%; inactive means the rest.

Legend:
[1] = NCI Yeast Anticancer Drug Screen. Data for the rad52 strain (AID 147);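 further: 0% = growth of vehicle-treated control cultures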; conditions: S. cerevisiae rad52 mutant growth inhibition, stronger effect = higher value
Method in brief: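 Measured: yeast growth inhibition. System: strain with a defined DNA damage repair alteration. Reference: vehicle-treated control cultures.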

[2] = NCI Yeast Anticancer Drug Screen. Data for the wt1 strain (AID 149);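 further: 0% = growth of vehicle-treated wt1 cultures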; conditions: S. cerevisiae wt1 strain (SPY 50644) growth inhibition, stronger effect = higher value
Method in brief: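 wt1 yeast, compound-treated; % growth inhibition vs vehicle control.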

[3] = NCI Yeast Anticancer Drug Screen. Data for the rad50EPP+ strain (AID 151);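 further: 0% = growth of vehicle-treated control cultures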; conditions: S. cerevisiae rad50 mutant strain, stronger effect = higher value
Method in brief: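 One strain with a rad50 alteration (rad50EPP+) was compound-treated, its growth then compared to that of vehicle controls.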

[4] = NCI Yeast Anticancer Drug Screen. Data for the mgt1 strain (AID 153); conditions: S. cerevisiae mgt1 mutant growth inhibition, stronger effect = higher value
Method in brief: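 After exposure of the mgt1 yeast mutant to compound, growth was measured and reported as inhibition compared with vehicle controls.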

[5] = NCI Yeast Anticancer Drug Screen. Data for the rad14 strain (AID 159);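 further: 0% = growth of vehicle-treated control cultures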; conditions: S. cerevisiae rad14 strain growth inhibition, stronger effect = higher value
Method in brief: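 Test compounds were applied to a repair-deficient yeast strain. Its growth was then compared with that of cultures given vehicle alone, and inhibition was expressed relative to those controls.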

[6] = NCI Yeast Anticancer Drug Screen. Data for the CLN2oe strain (AID 163);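 further: 0% = growth of vehicle-only control cultures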; conditions: S. cerevisiae CLN2oe strain, stronger effect = higher value
Method in brief: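 Here, growth inhibition in a cell-cycle-altered yeast strain after compound exposure was quantified against vehicle control growth.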

[7] = NCI Yeast Anticancer Drug Screen. Data for the wt2 strain (AID 169);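 further: 0% = growth of vehicle-treated yeast cultures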; conditions: S. cerevisiae wt2 strain growth inhibition, stronger effect = higher value
Method in brief: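 Genetically defined yeast strains from a DNA-repair/cell-cycle panel were used. Compound-exposed yeast growth was measured, and the inhibition was calculated relative to vehicle treatment.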

[8] = NCI Yeast Anticancer Drug Screen. Data for the mlh1 strain (AID 171);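 further: 0% = growth of vehicle-treated control cultures of the same strain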; conditions: S. cerevisiae mlh1 strain growth inhibition, stronger effect = higher value
Method in brief: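 Here the genetically defined yeast mutant is grown with each compound, and the extent to which its growth falls below that of vehicle-exposed cells is reported.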

[9] = NCI Yeast Anticancer Drug Screen. Data for the sgs1 strain (AID 173);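 further: 0% = growth of vehicle-only control cultures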; conditions: S. cerevisiae sgs1 mutant, stronger effect = higher value
Method in brief: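 Relative growth inhibition, referenced to vehicle, was determined in a yeast strain with a defined alteration affecting DNA damage repair or cell cycle control after compound exposure.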

[10] = NCI Yeast Anticancer Drug Screen. Data for the rad18 strain (AID 177); conditions: S. cerevisiae rad18 mutant growth inhibition, stronger effect = higher value
Method in brief: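 Screen uses a yeast strain with a defined lesion in DNA damage repair; compound effect is read as loss of growth compared to untreated vehicle cultures.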

[11] = NCI Yeast Anticancer Drug Screen. Data for the rad50 strain (AID 155);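 further: 0% = growth of vehicle-only cultures of the same strain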; conditions: S. cerevisiae rad50 strain growth inhibition, stronger effect = higher value
Method in brief: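 Genetically altered yeast (DNA repair pathway); compound treatment; growth inhibition vs vehicle ctrl.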

[12] = NCI Yeast Anticancer Drug Screen. Data for the mec2-1 strain (AID 157); conditions: S. cerevisiae mec2-1 strain, stronger effect = higher value
Method in brief: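 Test agents were screened against the mec2-1 yeast strain, with defined DNA repair or cell cycle alteration. Growth was scored as inhibition against vehicle-only controls.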

[13] = NCI Yeast Anticancer Drug Screen. Data for the sgs1 mgt1 strain (AID 161);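 further: 0% = growth of cultures given vehicle only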; conditions: S. cerevisiae sgs1 mgt1 strain, stronger effect = higher value
Method in brief: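 Test agents were incubated with a DNA-repair-mutant yeast strain. Growth was then read and compared against vehicle-treated controls.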

[14] = NCI Yeast Anticancer Drug Screen. Data for the cln2 rad14 strain (AID 165);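 further: 0% = growth equal to vehicle treated cultures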; conditions: S. cerevisiae cln2 rad14 strain, stronger effect = higher value
Method in brief: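 Growth of compound-exposed yeast (cln2 rad14 genotype) measured and expressed as inhibition relative to vehicle.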

[15] = NCI Yeast Anticancer Drug Screen. Data for the bub3 strain (AID 167); conditions: S. cerevisiae bub3 mutant strain, stronger effect = higher value
Method in brief: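 Yeast carrying a defined mutation is treated with each compound, and growth is compared with that of vehicle-exposed cells to give inhibition.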

[16] = NCI Yeast Anticancer Drug Screen. Data for the mlh1 rad18 strain (AID 175); conditions: S. cerevisiae mlh1 rad18 strain growth inhibition, stronger effect = higher value
Method in brief: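 In this whole-cell yeast screen, a strain with altered DNA damage repair is challenged with compound, and its growth is measured against matched vehicle-treated controls.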

[17] = at 5.0 µM (retest, dose inferred, filed as 0.5)
[18] = at 50.0 µM (retest, dose inferred, filed as 5.0)

Compound: CC(=O)[O-].O=C([CH-]C(=O)c1ccccc1)c1ccccc1.O=C([CH-]C(=O)c1ccccc1)c1ccccc1.[Sm+3]
- growth inhibition ([1]; at 1.2 µM): 4%
- growth inhibition ([1]; at 3.7 µM): -2%
- growth inhibition ([1]; at 11.0 µM): 80% (active)
- growth inhibition ([1]; at 33.0 µM): 97% (active)
- growth inhibition ([1]; at 100.0 µM): 98% (active)
- growth inhibition ([2]; at 1.2 µM): 4%
- growth inhibition ([2]; at 3.7 µM): 4%
- growth inhibition ([2]; at 11.0 µM): 25%
- growth inhibition ([2]; at 33.0 µM): 98% (active)
- growth inhibition ([2]; at 100.0 µM): 97% (active)
- growth inhibition ([3]; at 1.2 µM): 35%
- growth inhibition ([3]; at 3.7 µM): 70% (active)
- growth inhibition ([3]; at 11.0 µM): 52%
- growth inhibition ([3]; at 33.0 µM): 70% (active)
- growth inhibition ([3]; at 100.0 µM): 79% (active)
- growth inhibition ([4]; at 1.2 µM): 0%
- growth inhibition ([4]; at 3.7 µM): 6%
- growth inhibition ([4]; at 11.0 µM): 50%
- growth inhibition ([4]; at 33.0 µM): 98% (active)
- growth inhibition ([4]; at 100.0 µM): 98% (active)
- growth inhibition ([5]; at 1.2 µM): 6%
- growth inhibition ([5]; at 3.7 µM): 7%
- growth inhibition ([5]; at 11.0 µM): 97% (active)
- growth inhibition ([5]; at 33.0 µM): 99% (active)
- growth inhibition ([5]; at 100.0 µM): 98% (active)
- growth inhibition ([6]; at 1.2 µM): -3%
- growth inhibition ([6]; at 3.7 µM): 6%
- growth inhibition ([6]; at 11.0 µM): 45%
- growth inhibition ([6]; at 33.0 µM): 97% (active)
- growth inhibition ([6]; at 100.0 µM): 97% (active)
- growth inhibition ([7]; at 1.2 µM): 1%
- growth inhibition ([7]; at 3.7 µM): 8%
- growth inhibition ([7]; at 11.0 µM): 65%
- growth inhibition ([7]; at 33.0 µM): 98% (active)
- growth inhibition ([7]; at 100.0 µM): 98% (active)
- growth inhibition ([8]; at 1.2 µM): 3%
- growth inhibition ([8]; at 3.7 µM): 8%
- growth inhibition ([8]; at 11.0 µM): 70% (active)
- growth inhibition ([8]; at 33.0 µM): 98% (active)
- growth inhibition ([8]; at 100.0 µM): 99% (active)
- growth inhibition ([9]; at 1.2 µM): 2%
- growth inhibition ([9]; at 3.7 µM): 7%
- growth inhibition ([9]; at 11.0 µM): 59%
- growth inhibition ([9]; at 33.0 µM): 97% (active)
- growth inhibition ([9]; at 100.0 µM): 97% (active)
- growth inhibition ([10]; at 1.2 µM): 5%
- growth inhibition ([10]; at 3.7 µM): 12%
- growth inhibition ([10]; at 11.0 µM): 43%
- growth inhibition ([10]; at 33.0 µM): 98% (active)
- growth inhibition ([10]; at 100.0 µM): 97% (active)

Compound: CC(C)(O)c1ccccc1C(c1ccccc1)c1ccccc1
- growth inhibition ([1]; at 1.2 µM): 0%
- growth inhibition ([1]; at 3.7 µM): -3%
- growth inhibition ([1]; at 11.0 µM): 9%
- growth inhibition ([1]; at 33.0 µM): 3%
- growth inhibition ([1]; at 100.0 µM): 8%
- growth inhibition ([2]; at 1.2 µM): 0%
- growth inhibition ([2]; at 3.7 µM): -1%
- growth inhibition ([2]; at 11.0 µM): 5%
- growth inhibition ([2]; at 33.0 µM): -3%
- growth inhibition ([2]; at 100.0 µM): 4%
- growth inhibition ([3]; at 1.2 µM): -5%
- growth inhibition ([3]; at 3.7 µM): -4%
- growth inhibition ([3]; at 11.0 µM): 5%
- growth inhibition ([3]; at 33.0 µM): -1%
- growth inhibition ([3]; at 100.0 µM): 4%
- growth inhibition ([11]; at 1.2 µM): -2%
- growth inhibition ([11]; at 3.7 µM): 3%
- growth inhibition [11, 17]: 53%
- growth inhibition ([11]; at 11.0 µM): 4%
- growth inhibition ([11]; at 33.0 µM): 6%
- growth inhibition [11, 18]: 85% (active)
- growth inhibition ([11]; at 50.0 µM): 18.6%
- growth inhibition ([11]; at 100.0 µM): 7%
- growth inhibition ([12]; at 1.2 µM): -2%
- growth inhibition ([12]; at 3.7 µM): 0%
- growth inhibition [12, 17]: -5%
- growth inhibition ([12]; at 11.0 µM): -2%
- growth inhibition ([12]; at 33.0 µM): 1%
- growth inhibition [12, 18]: 42%
- growth inhibition ([12]; at 50.0 µM): 9.35%
- growth inhibition ([12]; at 100.0 µM): 5%
- growth inhibition ([5]; at 1.2 µM): 0%
- growth inhibition ([5]; at 3.7 µM): 0%
- growth inhibition ([5]; at 11.0 µM): 0%
- growth inhibition ([5]; at 33.0 µM): 3%
- growth inhibition ([5]; at 100.0 µM): 10%
- growth inhibition [13, 17]: 25%
- growth inhibition [13, 18]: 88% (active)
- growth inhibition ([13]; at 50.0 µM): 17%
- growth inhibition ([6]; at 1.2 µM): 1%
- growth inhibition ([6]; at 3.7 µM): -1%
- growth inhibition ([6]; at 11.0 µM): 3%
- growth inhibition ([6]; at 33.0 µM): 9%
- growth inhibition ([6]; at 100.0 µM): 17%
- growth inhibition [14, 17]: 17%
- growth inhibition [14, 18]: 80% (active)
- growth inhibition ([14]; at 50.0 µM): -1%
- growth inhibition ([15]; at 1.2 µM): -2%
- growth inhibition ([15]; at 3.7 µM): -2%
- growth inhibition [15, 17]: 29%
- growth inhibition ([15]; at 11.0 µM): -4%
- growth inhibition ([15]; at 33.0 µM): -2%
- growth inhibition [15, 18]: 86% (active)
- growth inhibition ([15]; at 50.0 µM): 7.9%
- growth inhibition ([15]; at 100.0 µM): 4%
- growth inhibition ([7]; at 1.2 µM): -9%
- growth inhibition ([7]; at 3.7 µM): -10%
- growth inhibition ([7]; at 11.0 µM): -12%
- growth inhibition ([7]; at 33.0 µM): -10%
- growth inhibition ([7]; at 100.0 µM): -17%
- growth inhibition ([8]; at 1.2 µM): -3%
- growth inhibition ([8]; at 3.7 µM): -3%
- growth inhibition ([8]; at 11.0 µM): -2%
- growth inhibition ([8]; at 33.0 µM): 0%
- growth inhibition ([8]; at 100.0 µM): 9%
- growth inhibition ([9]; at 1.2 µM): -6%
- growth inhibition ([9]; at 3.7 µM): 20%
- growth inhibition ([9]; at 11.0 µM): -14%
- growth inhibition ([9]; at 33.0 µM): -5%
- growth inhibition ([9]; at 100.0 µM): 1%
- growth inhibition [16, 17]: 59%
- growth inhibition [16, 18]: 92% (active)
- growth inhibition ([16]; at 50.0 µM): 10.9%
